The text below walks through data of ChEMBL document CHEMBL1201862, “PubChem BioAssay data set” (2004).

Molecules are shown by their SMILES. Several values for one entry are separate records, joined by “and”; a condition that tells them apart may be missing. Equal entries are not always repeated.

The assay is described as follows: A High Throughput Confirmatory Assay used to Identify Novel Compounds that Inhibit Mycobacterium Tuberculosis in the absence of Glycerol using Purified and Synthesized Compounds (7). The class given is functional.
As a reminder, the IC90 is the concentration at which the effect reaches the 90% level. With `O=C(NCCc1ccc(Cl)cc1)C1CCC(CNc2c(N3CCCCC3)c(=O)c2=O)CC1` (stereo not drawn), the IC90 was > 100 µM (active). On to `O=C(c1ccc(CNc2c(N3CCCC3)c(=O)c2=O)cc1)N1CCc2ccccc2C1`, for which the IC90 is > 100 µM (active).

Turning to `CC1CCN(C(=O)c2ccc(CNc3c(N4CCCC4)c(=O)c3=O)cc2)CC1`, the IC90 was > 100 µM (active). Consider `O=C(c1ccc(CNc2c(N3CCCC3)c(=O)c2=O)cc1)N1CC=C(c2ccccc2)CC1`, for which the IC90 was > 68.8 µM (active) and > 79.4 µM (active). For the compound `O=C(NCCc1ccc(Cl)cc1)c1ccc(CNc2c(N3CCOCC3)c(=O)c2=O)cc1`, the IC90 was > 100 µM (active). Next, `CC1CCCN(C(=O)C2CCC(CNc3c(N4CCCCC4)c(=O)c3=O)CC2)C1` (stereo not drawn): > 100 µM (active); `CC(=O)c1ccc(NC(=O)c2ccc(CNc3c(N4CCOCC4)c(=O)c3=O)cc2)cc1`: > 100 µM (active). As for `COc1ccc(N2CCN(C(=O)c3ccc(CNc4c(N5CCOCC5)c(=O)c4=O)cc3)CC2)cc1`, the IC90 is > 100 µM (active). The same measure for `CC1CC(C)CN(C(=O)c2ccc(CNc3c(N4CCCC4)c(=O)c3=O)cc2)C1` (stereo not drawn): > 100 µM (active). Turning to `O=C(C1CCC(CNc2c(N3CCCCC3)c(=O)c2=O)CC1)N1CCCCC1` (stereo not drawn), the IC90 is > 100 µM (active). For `CC1CC(C)CN(C(=O)C2CCC(CNc3c(N4CCCCC4)c(=O)c3=O)CC2)C1` (stereo not drawn), the concentration for an effect of 90% (IC90) was > 75 µM (active) and > 100 µM (active). On to `CC(C)OC(=O)CSc1ncnc2c1cnn2-c1ccccc1`, for which the IC90 was > 100 µM (active). On to `CC1CCCN(C(=O)c2ccc(CNc3c(N4CCCCC4)c(=O)c3=O)cc2)C1` (stereo not drawn), for which the IC90 was > 100 µM (active).
